MazEF act: increases E. coli MazEF RNase cleavage of RNA. hit rate 0.32% among 350,000. activation, % at 20 µM. FAM/BHQ RNA-DNA oligo cleavage fluorescence, 5 h. P0AE70; in the data active = activation above about 50%
Target sequence (P0AE70 whole entry, looked up): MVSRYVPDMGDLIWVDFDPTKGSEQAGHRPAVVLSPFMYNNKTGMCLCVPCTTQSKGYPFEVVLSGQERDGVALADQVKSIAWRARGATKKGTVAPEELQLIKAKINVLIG
Sa ugtP lethal: kills S. aureus RN4220 lacking UgtP; hit rate 0.54% among 330,000; growth inhibition, % (no concentration beside the values); S. aureus RN4220 ugtP deletion, OD600 growth, 16 h; AID 1259309; in the data active = growth inhibition above about 68%;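 note: plate controls were untreated wells for no effect and antibiotic for full effect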
Mtb hypoxia inh: inhibitors of hypoxia-regulated fluorescent reporter in Mycobacterium tuberculosis. hit rate 0.1% among 300,000. AID 1159583. M. tuberculosis hypoxia-regulated fluorescent reporter, fluorescence. fluorescence inhibition, % (no concentration beside the values); in the data active = fluorescence inhibition mostly above about 23%, no sharp cut-off; inactive = mostly below about 17%
RN4220 kill: kills Staphylococcus aureus RN4220; S. aureus RN4220 growth, OD600, 16 h; inhibition, % (test concentration not listed); hit rate 0.33% among 330,000; in the data active = inhibition above about 85%;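 note: plate controls were untreated cells for no effect and reference antibiotic for full effect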
TcdB inh: blocks C. difficile toxin B glycohydrolase activity. P18177. TcdB glycohydrolase enzymatic assay, plate reader. inhibition, % at 9.99 µM. hit rate 0.24% among 350,000; in the data active = inhibition above about 10%
PfHsp40 yeast: restores yeast growth despite PfHsp40 toxicity | growth rescue, % at 12.5 µM | AID 504582 | hit rate 0.68% among 340,000 | S. cerevisiae expressing PfHsp40, growth rescue, ATP luminescence; in the data active = growth rescue above about 28%, passing the limit was not always enough;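 note: yeast W303a lacking pdr1 and pdr3 grown in galactose medium; growth measured after three days at 30 °C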
* marks the source's active call; other numbers are inactive results; i = inactive; · = no result given. Hits are enriched below; roughly 1.3% of the tested compounds scored in any of these assays.

SMILES	MazEF act	Sa ugtP lethal	Mtb hypoxia inh	RN4220 kill	TcdB inh	PfHsp40 yeast
CCn1cc(C(=O)NCc2cccnc2)c(=O)c2cc(F)c(N3CCN(C(=O)c4ccco4)CC3)cc21	5	100*	·	96*	·	-1
O=C(COC(=O)c1ccc(Cl)cc1)NC(=O)NC1CCCC1	1	-1	8	1	1	0
Cc1ccc(CS(=O)Cc2ccc(C(=O)N3CCN(c4ccccc4)CC3)o2)cc1 (configuration not stated)	-2	33	-7	-3	0	-1
CCCCOc1ccc(/C=C/C(=O)OCC(=O)NC2CCS(=O)(=O)C2)cc1OCC (configuration not stated)	7	92*	8	14	5	3
CCC(=O)c1cn(CC(=O)Nc2cccc(C)c2C)c2ccccc12	-9	2	7	2	14*	3
CCNC(=O)C[C@@H]1CC[C@@H]2[C@H](COc3ccc(NC(C)=O)cc3C(=O)N2C)O1	·	·	·	·	9	·
Cc1ccc(S(=O)(=O)NCC(=O)NN=Cc2ccccc2O)cc1	·	1	-11	2	·	·
COc1ccc(C(=O)N2CCOCC2)cc1S(=O)(=O)N1CCCc2ccccc21	-4	5	2	7	12*	0
CCOC(=O)C1C2COc3ccccc3C2N2C(=O)CN(CC3CCCO3)C(=O)[C@@]12C (some centres not stated)	·	11	-3	5	·	·
Cc1ccc(C=NNC(=O)CNC(=O)c2ccc(S(=O)(=O)N(C)C)cc2)cc1	·	-4	7	2	·	·
Cc1nnc(SCc2ccc(F)cc2)n1NCC=Cc1ccccc1	·	-5	·	5	·	·
CNC(=O)C[C@H]1CC[C@@H]2[C@H](COc3ccc(NC(=O)Nc4ccc(C)cc4)cc3C(=O)N2C)O1	·	·	·	·	11*	·
O=C1NC(=O)C(=Cc2cn(CCOc3ccc4c(c3)OCO4)c3ccccc23)C(=O)N1	528*	3	·	-5	·	-2
O=C(NN=Cc1ccc(O)cc1O)c1ccccc1NS(=O)(=O)c1cccs1	6	13	7	-7	3	70*
CCCN(C)C[C@H]1OCc2cnnn2CCCC(=O)N([C@@H](C)CO)C[C@H]1C	·	·	·	·	1	·
CCS(=O)(=O)c1ccc2oc(Nc3ccc(C(C)(C)C)cc3)nc2c1	0	1	-4	-5	12*	2
COc1ccccc1C(=O)Nc1cccc(Oc2c(F)c(F)c(F)c(F)c2F)c1	-6	-1	8	6	13*	0
CCCCCCCN1CCC(=O)N(C(CO)c2ccccc2)CC1 (configuration not stated)	·	2	8	6	·	·
COCC(=O)N1C[C@H]2[C@@H](c3ccccc31)[C@H](CO)N2C(=O)c1ccncc1	·	·	·	·	-2	·
O=C(N[C@@H]1CC[C@@H](CCNC(=O)c2ccccc2F)O[C@H]1CO)c1ccc2c(c1)OCO2	·	·	·	·	0	·
O=C(N[C@@H]1CC[C@@H](CCNC(=O)C2CC2)O[C@@H]1CO)c1ccncc1	·	·	·	·	-2	·
C=CCN1C(=O)/C(=C/c2ccc(Br)s2)C(=O)NC1=S	72*	11	11	8	-2	0
CCOC(=O)CSc1nc2cc3c(cc2cc1C#N)OCCO3	8	-2	1	2	1	3
CN(C)CCCNC(=O)C[C@@H]1C=C[C@H](NC(=O)Cc2cccnc2)[C@@H](CO)O1	·	·	·	·	1	·
C[C@@H]1CN([C@@H](C)CO)C(=O)Cc2cc(NC(=O)Cn3cnnn3)ccc2O[C@@H]1CN(C)Cc1ccc2c(c1)OCO2	·	·	·	·	0	·
SMILES	MazEF act	Sa ugtP lethal	Mtb hypoxia inh	RN4220 kill	TcdB inh	PfHsp40 yeast
CC(C)CC(CO)N(Cc1ccccc1)S(=O)(=O)N(Cc1ccccc1)C(CO)CC(C)C (configuration not stated)	·	-42	13	-13	·	·
COc1cc2cccc(OC)c(=O)c2c(OC)c1OC	0	-2	·	1	-1	-1
O=C(Nc1ccccc1F)N1C[C@H]2[C@@H](c3ccccc31)[C@@H](CO)N2C(=O)C1CCCCC1	·	·	·	·	0	·
COc1ccc(Br)cc1C(=O)NCc1cccnc1	0	-1	14	5	·	34*
CNc1cc(Cl)nc(SC)n1	-3	-13	·	-1	1	1
COc1ccc(C2=CSC(/N=C/c3ccc(F)cc3)=NN2)cc1	1	·	·	·	1	0
CCC(=O)N1CC2(C1)[C@H](c1ccccc1)[C@H](CO)N2Cc1ccccc1F	·	·	·	·	-1	·
C=CCc1cccc(/C=N/NC(=O)CCCNc2ccc(C)cc2)c1O	-8	·	·	·	-1	93*
CCOc1ccc(C2C(C#N)=C(N)N3C(=C2C#N)Sc2ccccc23)cc1 (configuration not stated)	100*	-18	6	3	·	0
CCCNC(=O)C[C@H]1CC[C@H]2[C@H](COc3ccc(NC(=O)c4cccc(C(F)(F)F)c4)cc3C(=O)N2C)O1	·	·	·	·	-1	·
COc1ccc(-c2ccc3c(c2)[C@H]2[C@H](CCN2C(=O)CN2CCOCC2)[C@@H](CO)N3)cc1	·	·	·	·	15*	·
O=C(NN=C/C=C/c1ccco1)c1cccs1	·	-3	9	2	·	·
CC(C)CCNC(=O)CON=Cc1ccccc1OC(F)F	·	2	2	2	·	·
O=[N+]([O-])c1ccc(-c2cnc(SC(c3ccccc3)c3ccccc3)[nH]2)cc1	29	24	1	49	-1	1
COc1cc(C=CC(=O)O)ccc1S(=O)(=O)N1CCCc2ccccc21	·	-4	6	5	·	·
CCCOc1ccc(C(=O)NC(=S)N2CCN(c3cc4c(cc3F)c(=O)c(C(=O)O)cn4CC)CC2)cc1	7	96*	-1	44	-2	0
COc1ccc2c3c([nH]c2c1)[C@H](CO)N(C(=O)C1CCOCC1)CC31CCN(S(C)(=O)=O)CC1	·	·	·	·	1	·
CNC(=O)C[C@H]1CC[C@@H]2[C@H](COc3ccc(NC(=O)c4ccc(OC)cc4)cc3C(=O)N2C)O1	·	·	·	·	17*	·
COC(=O)CSc1cc([N+](=O)[O-])cc2c1c(C1OCCO1)nn2-c1ccccc1	114*	2	6	3	·	0
Cc1cc(C)c2nc(SCC(=O)N3CC(=O)Nc4ccccc43)c(C#N)cc2c1	-23	17	-71	-4	·	-1
Cc1ccc(S(=O)(=O)Nc2ccc3cc([N+](=O)[O-])ccc3c2[N+](=O)[O-])cc1	3	75	20	71	0	352*
COCc1cc(Sc2c(Cl)cccc2Cl)nc(-c2ccccc2)n1	-7	85*	·	-10	·	1

Source: PubChem BioAssay
